SMILES strings stand for the structures. Where “and” joins values, the source holds several entries; their conditions need not be identical. Identical values can stand only once. Calls of active or inactive are those of the source.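 How the source made its calls: active means GFP response above 150% of the DMSO control; inconclusive means Under 70 cell events counted for a yeast strain; inactive means the rest.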

A short description of the test: yeast TOR pathway CIT2-GFP reporter retest – flow cytometry, third cherry pick, single plex, confirmation (AID 504340).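 Further: median GFP fluorescence over all cells with no mother versus daughter split; sample signal as a ratio to the plate DMSO mean so 100% equals DMSO.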 The conditions noted are these: S. cerevisiae CIT2-GFP strain, 3 h, at 10 µM, active compounds read high. A general note: Flow cytometry measures light scatter and fluorescence of single cells or particles in a stream.
On to `CC(=O)Nc1ccc(-c2nc3cc(Cl)ccc3o2)cc1`, for which the GFP response vs DMSO is 91.2% (inactive).

In the case of `COc1ccccc1-c1cc(C(F)(F)F)nc(S(=O)(=O)CCCC(=O)O)n1`, the GFP response vs DMSO was 111% (inactive).

`COC(=O)c1cc(=O)c2cccc(OC)c2[nH]1`: the GFP response vs DMSO is 101% (inactive).

On to `C/C(=C\C(=O)c1ccc(Cl)cc1)Nc1ccc(Br)cc1`, for which the GFP response vs DMSO was 104% (inactive).

For `C/C(=C\C(=O)c1ccccc1)Nc1cccc(O)c1`, the GFP response vs DMSO was 99.3% (inactive).

On to `CCN(CC)C(=O)Oc1cc(=O)n(C)c2ccccc12`, for which the GFP response vs DMSO was 101% (inactive).

Take `Cc1ccc(C(=O)Nc2nc(-c3ccccn3)cs2)o1`: the GFP response vs DMSO is 99.3% (inactive).

Turning to `Cc1ccc2c(C)ccc(O)c2n1`, the GFP response vs DMSO was 106% (inactive).

For the compound `CNc1nc(N)c([N+](=O)[O-])c(Nc2cccc(Cl)c2)n1`, the GFP response vs DMSO was 480% (active).

As for `O=C(O)CCCCCNc1ncnc2ccc(Br)cc12`, the GFP response vs DMSO is 106% (inactive).

Regarding `CC(=O)Nn1cnc2c(c1=O)C1(CCCCC1)Cc1ccccc1-2`, the GFP response vs DMSO was 112% (inactive).

For the compound `O=C(Nc1cccc(Cl)c1)ON=C1c2ccccc2-c2ccccc21`, the GFP response vs DMSO is 101% (inactive).

`CSc1nc(S(C)(=O)=O)nc2[nH]c(=O)[nH]c12`: the GFP response vs DMSO is 106% (inactive).

In the case of `Oc1c(Cl)cc(Cl)c2cccnc12`, the GFP response vs DMSO is 142% (inactive).

Regarding `OCCN1CCN(c2ncnc3ccc(Br)cc23)CC1`, the GFP response vs DMSO was 101% (inactive).

`COc1cccc(N/C(C)=C/C(=O)c2ccc(Br)cc2)c1`: the GFP response vs DMSO is 104% (inactive).

Regarding `COCC(C)NC(=O)CCS(=O)(=O)c1nc(-c2ccc(OC)cc2)cc(C(F)(F)F)n1` (centres undefined), the GFP response vs DMSO was 103% (inactive) and 92.8% (inactive).

For the compound `Oc1ccc(F)c2cccnc12`, the GFP response vs DMSO was 101% (inactive).

With `O=C(Nc1nc(-c2ccccn2)cs1)c1ccccc1-n1cnnn1`, the GFP response vs DMSO is 103% (inactive).

As to `Oc1c(I)cc(Cl)c2cccnc12`, the GFP response vs DMSO was 182% (active).

Turning to `N#Cc1c(N)nc(N)nc1Nc1ccc(Br)cc1`, the GFP response vs DMSO is 99.3% (inactive).

`COc1ccccc1Nc1nc(NCCO)nc(N)c1[N+](=O)[O-]`: the GFP response vs DMSO is 111% (inactive).

In the case of `NC(=O)COc1cccc2cccnc12`, the GFP response vs DMSO is 104% (inactive).

Take `CC1=CN2C(=N)/C(=C/c3ccc([N+](=O)[O-])o3)C(=O)N=C2S1`: the GFP response vs DMSO is 1030% (active).

`Cc1cccc(Nc2cc(=O)[nH]c(=O)[nH]2)c1`: the GFP response vs DMSO is 94.5% (inactive).

Turning to `C/C(=C\C(=O)c1ccc(C)cc1)Nc1cccc(O)c1`, the GFP response vs DMSO is 103% (inactive).

Consider `O=C(N/N=C/c1ccccc1)c1cccc2ccccc12`, for which the GFP response vs DMSO was 97.7% (inactive).

On to `Cc1ccc(-c2cc(C(F)F)nc(S(C)(=O)=O)n2)cc1`, for which the GFP response vs DMSO was 91.2% (inactive).

Turning to `O=C(Nc1ccccc1)O/N=C1/CCCc2occc21`, the GFP response vs DMSO is 103% (inactive).

Turning to `Cc1nc(Nc2ccc(Cl)cc2)c(C#N)c(=O)[nH]1`, the GFP response vs DMSO is 107% (inactive).

On to `COc1cccc2c(=O)c(C(=O)O)c[nH]c12`, for which the GFP response vs DMSO is 99.3% (inactive).

Regarding `CC(=O)Nn1cnc2c(c1=O)C1(CCCC1)Cc1ccccc1-2`, the GFP response vs DMSO was 89.6% (inactive).

Turning to `O=C(O)c1ccc(C=NNC(=O)c2cccc3ccccc23)cc1`, the GFP response vs DMSO was 106% (inactive).

With `COc1ccc(NC(=O)ON=C2c3ccccc3-c3ccccc32)cc1`, the GFP response vs DMSO is 109% (inactive).

On to `COc1ccc(OC)c(Nc2nc(NCCC(C)C)nc(N)c2[N+](=O)[O-])c1`, for which the GFP response vs DMSO was 103% (inactive).

Turning to `O=C1c2ccccc2C(=O)c2c1cccc2N(CCO)CCO`, the GFP response vs DMSO was 92.8% (inactive).

In the case of `O=C(O)c1ccc2cccc(O)c2n1`, the GFP response vs DMSO is 109% (inactive).

As to `O=c1cc(C(F)(F)F)[nH]c2c(OC(F)(F)F)cccc12`, the GFP response vs DMSO was 107% (inactive).

On to `COc1cccc(OCc2cc(C(=O)N3CCN(C)C(c4ccccc4)C3)no2)c1` (centres undefined), for which the GFP response vs DMSO was 97.7% (inactive).

The values above are taken from PubChem BioAssay AID504340 (NMMLSC, 2011).
